Measurements taken from the supplement of paper PMC10849652.
The full data set covers some 8,800 targets. This sample favours those with a hit. About 0.5% of all pairs of compound and target were hits. Unmarked numbers belong to inactive results.

Assays:
Assay in all cases: log2 fold change, soluble protein after heating vs DMSO (PISA); higher = thermal stabilisation; K562 lysate, 10 uM; active = over 0.2 and 3.5 SD of the protein, either way, in both replicates (recomputed)
nilotinib = compound: Cc1cn(-c2cc(NC(=O)c3ccc(C)c(Nc4nccc(-c5cccnc5)n4)c3)cc(C(F)(F)F)c2)cn1 [nilotinib]
Summary of the method: (§1)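 Following dounce homogenisation of K562 pellets in PBS pH 7.4 with 1 mM MgCl2, crude extract at 1 mg/mL protein was incubated for 30 min with 10 μM compound. Aliquots were then heated for 3 min over 48°C-58°C and pooled, NP-40 was added to 0.5% at 4°C, and soluble protein was recovered as the supernatant at 21,000xg for 90 min. Channel-sum-equalised TMTpro 16plex LC-MS/MS quantified this protein. Each value, from duplicates, is a log-two fold change in thermal stability relative to solvent controls.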

[1] = compound: Cc1nc(Nc2n[nH]c3c2CN(C(=O)N[C@H](CN(C)C)c2ccccc2)C3(C)C)c2sccc2n1
Summary of the method: as §1

dasatinib = compound: Cc1nc(Nc2ncc(C(=O)Nc3c(C)cccc3Cl)s2)cc(N2CCN(CCO)CC2)n1 [dasatinib]
Summary of the method: as §1

[2] = compound: Cc1ncc(-c2ccnc(Nc3ccc(S(C)(=O)=O)cc3)n2)n1C(C)C
Summary of the method: as §1

[3] = compound: Cn1cc(-c2ccc3c(c2)CCN3C(=O)Cc2cccc(C(F)(F)F)c2)c2c(N)ncnc21
Summary of the method: as §1

quisinostat = compound: Cn1cc(CNCC2CCN(c3ncc(C(=O)NO)cn3)CC2)c2ccccc21 [quisinostat]
Summary of the method: as §1

tipifarnib = compound: Cn1cncc1[C@@](N)(c1ccc(Cl)cc1)c1ccc2c(c1)c(-c1cccc(Cl)c1)cc(=O)n2C [tipifarnib]
Summary of the method: as §1

[4] = compound: NC(=O)Nc1cc(-c2cccc(F)c2)sc1C(=O)N[C@H]1CCCNC1
Summary of the method: as §1

[5] = compound: NC(=O)c1cnc(N[C@@H]2CCCC[C@@H]2N)nc1Nc1cccc(-n2nccn2)c1
Summary of the method: as §1

[6] = compound: NC1(c2ccc(-c3nc4ccn5c(=O)[nH]nc5c4cc3-c3ccccc3)cc2)CCC1
Summary of the method: as §1

[7] = compound: NCC(=O)Nc1ccc(-n2nc(C(F)(F)F)cc2-c2ccc3c(ccc4ccccc43)c2)cc1
Summary of the method: as §1

vorinostat = compound: O=C(CCCCCCC(=O)Nc1ccccc1)NO [vorinostat]
Summary of the method: as §1

silmitasertib = compound: O=C(O)c1ccc2c(c1)nc(Nc1cccc(Cl)c1)c1ccncc12 [silmitasertib]
Summary of the method: as §1

[8] = compound: O=C1NC(=O)C(c2cnc3ccccn23)=C1c1cn2c3c(cc(F)cc13)CN(C(=O)N1CCCCC1)CC2
Summary of the method: as §1

entospletinib = compound: c1cn2cc(-c3ccc4cn[nH]c4c3)nc(Nc3ccc(N4CCOCC4)cc3)c2n1 [entospletinib]
Summary of the method: as §1

Chain of UniProt Q13416 (Q13416 whole entry, looked up): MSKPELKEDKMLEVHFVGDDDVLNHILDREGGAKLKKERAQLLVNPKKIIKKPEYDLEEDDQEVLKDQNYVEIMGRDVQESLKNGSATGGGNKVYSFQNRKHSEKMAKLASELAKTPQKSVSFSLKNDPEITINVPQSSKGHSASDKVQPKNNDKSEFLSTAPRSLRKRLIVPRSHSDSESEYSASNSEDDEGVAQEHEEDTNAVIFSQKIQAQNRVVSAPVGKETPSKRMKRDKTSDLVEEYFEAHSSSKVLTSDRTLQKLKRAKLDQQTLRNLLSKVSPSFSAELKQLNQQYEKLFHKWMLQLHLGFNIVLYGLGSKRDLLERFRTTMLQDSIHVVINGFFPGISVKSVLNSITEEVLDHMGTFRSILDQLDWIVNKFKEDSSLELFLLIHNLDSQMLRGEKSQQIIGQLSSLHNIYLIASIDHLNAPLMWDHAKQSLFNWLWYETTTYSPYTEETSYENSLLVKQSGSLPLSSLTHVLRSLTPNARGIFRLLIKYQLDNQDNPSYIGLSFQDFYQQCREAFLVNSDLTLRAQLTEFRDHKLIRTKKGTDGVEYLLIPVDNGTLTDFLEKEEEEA
Chain of UniProt P42695 (P42695 whole entry, looked up): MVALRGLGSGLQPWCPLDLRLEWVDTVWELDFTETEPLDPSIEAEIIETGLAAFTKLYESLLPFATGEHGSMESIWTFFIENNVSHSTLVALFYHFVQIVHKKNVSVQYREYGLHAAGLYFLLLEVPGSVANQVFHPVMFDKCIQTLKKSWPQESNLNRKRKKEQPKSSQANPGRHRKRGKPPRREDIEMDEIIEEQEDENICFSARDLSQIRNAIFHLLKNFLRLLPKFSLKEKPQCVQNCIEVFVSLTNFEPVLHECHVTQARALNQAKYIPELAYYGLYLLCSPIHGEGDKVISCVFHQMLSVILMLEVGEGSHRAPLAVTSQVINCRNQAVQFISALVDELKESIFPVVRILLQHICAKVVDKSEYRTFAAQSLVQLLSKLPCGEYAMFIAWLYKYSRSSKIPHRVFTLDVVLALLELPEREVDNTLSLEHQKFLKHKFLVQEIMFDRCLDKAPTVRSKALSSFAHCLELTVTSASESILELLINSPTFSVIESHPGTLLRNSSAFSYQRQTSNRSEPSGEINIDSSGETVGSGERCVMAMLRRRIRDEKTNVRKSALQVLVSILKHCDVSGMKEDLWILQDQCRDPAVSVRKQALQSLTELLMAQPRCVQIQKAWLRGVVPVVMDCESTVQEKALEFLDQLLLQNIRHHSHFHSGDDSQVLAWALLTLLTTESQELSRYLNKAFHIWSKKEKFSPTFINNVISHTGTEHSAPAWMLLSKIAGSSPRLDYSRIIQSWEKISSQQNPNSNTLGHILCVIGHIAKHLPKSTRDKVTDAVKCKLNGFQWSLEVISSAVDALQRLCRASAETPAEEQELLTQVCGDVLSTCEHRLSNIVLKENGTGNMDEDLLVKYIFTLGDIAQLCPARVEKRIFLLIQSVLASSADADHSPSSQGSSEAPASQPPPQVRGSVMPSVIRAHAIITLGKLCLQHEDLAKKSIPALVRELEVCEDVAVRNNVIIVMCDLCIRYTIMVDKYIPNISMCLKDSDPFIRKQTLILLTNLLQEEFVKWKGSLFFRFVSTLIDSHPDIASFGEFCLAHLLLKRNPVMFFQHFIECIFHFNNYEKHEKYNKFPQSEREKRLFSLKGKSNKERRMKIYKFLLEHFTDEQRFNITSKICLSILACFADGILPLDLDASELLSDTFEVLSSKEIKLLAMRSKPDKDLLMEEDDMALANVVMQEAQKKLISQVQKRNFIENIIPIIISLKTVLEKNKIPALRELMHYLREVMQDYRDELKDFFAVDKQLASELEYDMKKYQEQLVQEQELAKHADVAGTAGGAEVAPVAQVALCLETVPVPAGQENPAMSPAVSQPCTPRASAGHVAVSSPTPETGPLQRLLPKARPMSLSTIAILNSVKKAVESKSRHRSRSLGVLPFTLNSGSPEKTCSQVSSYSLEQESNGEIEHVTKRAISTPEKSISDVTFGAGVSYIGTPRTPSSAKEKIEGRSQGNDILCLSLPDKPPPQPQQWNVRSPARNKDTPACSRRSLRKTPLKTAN
Chain of UniProt O00221 (O00221 whole entry, looked up): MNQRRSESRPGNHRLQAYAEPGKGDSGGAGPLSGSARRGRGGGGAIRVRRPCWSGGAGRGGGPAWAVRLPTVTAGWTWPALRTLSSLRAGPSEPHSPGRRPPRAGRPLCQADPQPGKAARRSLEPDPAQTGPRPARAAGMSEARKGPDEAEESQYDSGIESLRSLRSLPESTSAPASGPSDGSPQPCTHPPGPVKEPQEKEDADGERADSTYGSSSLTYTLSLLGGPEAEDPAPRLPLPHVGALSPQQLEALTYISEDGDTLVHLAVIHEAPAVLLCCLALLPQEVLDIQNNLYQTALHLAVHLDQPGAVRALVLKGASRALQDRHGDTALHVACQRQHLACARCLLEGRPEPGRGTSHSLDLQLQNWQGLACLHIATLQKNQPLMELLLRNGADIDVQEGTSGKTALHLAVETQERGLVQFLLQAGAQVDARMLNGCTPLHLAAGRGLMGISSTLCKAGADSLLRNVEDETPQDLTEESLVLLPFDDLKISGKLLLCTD
Chain of UniProt Q9ULX3 (Q9ULX3 whole entry, looked up): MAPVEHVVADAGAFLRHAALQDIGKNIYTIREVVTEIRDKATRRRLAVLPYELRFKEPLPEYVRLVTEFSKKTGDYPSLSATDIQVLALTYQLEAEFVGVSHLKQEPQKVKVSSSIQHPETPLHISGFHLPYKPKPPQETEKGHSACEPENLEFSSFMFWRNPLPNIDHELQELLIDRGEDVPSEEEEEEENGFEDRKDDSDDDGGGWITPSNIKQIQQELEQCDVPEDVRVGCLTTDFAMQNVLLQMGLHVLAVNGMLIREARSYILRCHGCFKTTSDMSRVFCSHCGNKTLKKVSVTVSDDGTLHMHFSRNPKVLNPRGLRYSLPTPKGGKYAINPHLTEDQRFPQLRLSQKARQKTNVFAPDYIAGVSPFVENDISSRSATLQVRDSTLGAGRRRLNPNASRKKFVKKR
Chain of UniProt Q96IY1 (Q96IY1 whole entry, looked up): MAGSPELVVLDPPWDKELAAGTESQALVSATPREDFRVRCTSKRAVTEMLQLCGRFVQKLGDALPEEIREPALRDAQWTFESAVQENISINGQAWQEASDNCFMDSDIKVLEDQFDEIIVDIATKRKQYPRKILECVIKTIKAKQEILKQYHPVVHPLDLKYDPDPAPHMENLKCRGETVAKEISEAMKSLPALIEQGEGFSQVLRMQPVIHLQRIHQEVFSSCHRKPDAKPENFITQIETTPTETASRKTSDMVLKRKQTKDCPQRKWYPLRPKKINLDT

| Target | log2 fold change (nilotinib) | log2 fold change [1] | log2 fold change (dasatinib) | log2 fold change [2] | log2 fold change [3] | log2 fold change (quisinostat) | log2 fold change (tipifarnib) | log2 fold change [4] | log2 fold change [5] | log2 fold change [6] | log2 fold change [7] | log2 fold change (vorinostat) | log2 fold change (silmitasertib) | log2 fold change [8] | log2 fold change (entospletinib) |
| --- | --- | --- | --- | --- | --- | --- | --- | --- | --- | --- | --- | --- | --- | --- | --- |
| NF1 (UniProt P21359) | -0.021 | 0.053 | 0.007 | -0.039 | 0.024 | -0.059 | 0.018 | 0.041 | 0.016 | -0.016 | 0.03 | -0.634 (active) | 0.037 | 0.01 | 0.025 |
| NOB1 (UniProt Q9ULX3) | 0.018 | -0.026 | 0.004 | -0.066 | 0.044 | 0.041 | 0 | 0.043 | -0.018 | 0.058 | 0.017 | -0.128 | 0.048 | -0.024 | 0.024 |
| ORC2 (UniProt Q13416) | 0 | 0.009 | -0.036 | -0.014 | -0.004 | -0.016 | 0.004 | 0.095 | -0.004 | -0.029 | 0 | -0.285 (active) | 0.007 | 0.049 | 0.021 |
| NIPBL (UniProt Q6KC79) | 0.06 | -0.002 | -0.037 | 0.019 | 0.091 | -0.043 | 0.014 | 0.02 | 0.003 | 0.018 | -0.024 | -0.357 (active) | 0.101 | -0.005 | 0.071 |
| NFKBIE (UniProt O00221) | -0.074 | 0.014 | -0.053 | 0.424 (active) | 0.002 | -0.004 | -0.112 | 0.025 | 0.061 | -0.024 | -0.08 | 0.005 | 0.114 | -0.017 | -0.036 |
| MRPL58 (UniProt Q14197) | -0.022 | 0.045 | -0.008 | -0.012 | 0.021 | 0.017 | 0.003 | 0.055 | 0.025 | -0.032 | 0.02 | -0.053 | -0.008 | 0.038 | 0.041 |
| MYH11 isoform 2 (UniProt P35749) | -0.072 | -0.022 | -0.043 | -0.011 | 0.014 | 0.099 | -0.045 | -0.029 | 0.013 | -0.032 | 0.014 | 0.042 | 0.02 | -0.005 | 0.013 |
| NSL1 (UniProt Q96IY1) | -0.018 | 0.005 | -0.01 | -0.014 | 0 | -0.009 | 0.024 | -0.003 | 0.01 | -0.007 | -0.012 | -0.528 (active) | -0.022 | -0.005 | 0.03 |
| NCAPD3 (UniProt P42695) | 0.005 | -0.022 | -0.041 | 0.005 | 0.005 | -0.06 | 0.005 | 0.078 | -0.014 | -0.028 | -0.005 | -0.562 (active) | 0.034 | -0.022 | -0.007 |
